Test results as given in PubChem BioAssay (NCI).
This is part of a sample that, as a whole, favours compounds with a hit. Of some 83,000 tested, about 20% had one in any assay.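 Treatment: one concentration, 48 hours, 96-well format. Scoring: percent growth, with anything below 10 considered active.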 Activity calls are given as the source filed them.

How the values were obtained:
Experiment in all cases: NCI-60 one-dose screen, 48 h (100 = growth as untreated, 0 = no growth, -100 = all killed)
Settings in all cases: 10 µM unless noted
NCI-H23 lung = system: NCI-H23 lung
NCI-H226 lung = system: NCI-H226 lung
NCI-H322M lung = system: NCI-H322M lung
HOP-62 NSCLC = system: HOP-62 NSCLC
NCI-H460 lung = system: NCI-H460 lung
HOP-92 NSCLC = system: HOP-92 NSCLC
NCI-H522 lung = system: NCI-H522 lung
A549/ATCC NSCLC = system: A549/ATCC NSCLC
786-0 renal = system: 786-0 renal
COLO 205 colon = system: COLO 205 colon
DU-145 prostate = system: DU-145 prostate
K-562 leukemia = system: K-562 leukemia
MALME-3M melanoma = system: MALME-3M melanoma
MDA-MB-231 breast = system: MDA-MB-231 breast
RXF 393 renal = system: RXF 393 renal
SF-268 CNS = system: SF-268 CNS
SF-295 CNS = system: SF-295 CNS
SF-539 CNS = system: SF-539 CNS
M14 melanoma = system: M14 melanoma
UACC-257 melanoma = system: UACC-257 melanoma

Measured: growth

COc1ccc(/C=C/C(=O)NCCO)cc1
inactive: NCI-H23 lung 96.6% | NCI-H226 lung 97.9% | NCI-H322M lung 97.6% | HOP-62 NSCLC 87.7% | NCI-H460 lung 103% | HOP-92 NSCLC 105% | NCI-H522 lung 82% | A549/ATCC NSCLC 79.7% | 786-0 renal 100% | COLO 205 colon 112% | DU-145 prostate 102% | K-562 leukemia 95.7% | MALME-3M melanoma 92.3% | MDA-MB-231 breast 105% | RXF 393 renal 106% | SF-268 CNS 94.3% | SF-295 CNS 98.3% | SF-539 CNS 94.9% | M14 melanoma 106%

C/C(=N/NC(N)=S)C(=O)O
inactive: NCI-H23 lung 101% | NCI-H226 lung 90.1% | NCI-H322M lung 103% | HOP-62 NSCLC 107% | NCI-H460 lung 99.3% | HOP-92 NSCLC 107% | NCI-H522 lung 95.9% | A549/ATCC NSCLC 76% | 786-0 renal 102% | COLO 205 colon 119% | DU-145 prostate 102% | K-562 leukemia 55.3% | MALME-3M melanoma 102% | MDA-MB-231 breast 91.1% | RXF 393 renal 116% | SF-268 CNS 101% | SF-539 CNS 101% | UACC-257 melanoma 61.1% | M14 melanoma 97.4%

O=c1c2sc3ncc(Br)cc3c2ncn1-c1cccc(Cl)c1
inactive: NCI-H23 lung 87.4% | NCI-H226 lung 87.3% | NCI-H322M lung 48.2% | HOP-62 NSCLC 60.3% | NCI-H460 lung 24.9% | HOP-92 NSCLC 72.7% | NCI-H522 lung 82.8% | A549/ATCC NSCLC 43% | 786-0 renal 89% | COLO 205 colon 86.3% | DU-145 prostate 53.3% | K-562 leukemia 81.9% | MALME-3M melanoma 52.5% | MDA-MB-231 breast 49.5% | RXF 393 renal 73.6% | SF-268 CNS 64.1% | SF-539 CNS 81.4% | UACC-257 melanoma 88.4% | M14 melanoma 76%

CC1(c2ccccc2)OC1C(=O)O (configuration not stated)
inactive: NCI-H23 lung 94.1% | NCI-H226 lung 104% | NCI-H322M lung 97.9% | HOP-62 NSCLC 107% | NCI-H460 lung 107% | HOP-92 NSCLC 119% | NCI-H522 lung 97.8% | A549/ATCC NSCLC 105% | 786-0 renal 99.7% | COLO 205 colon 115% | DU-145 prostate 108% | K-562 leukemia 111% | MALME-3M melanoma 88.5% | MDA-MB-231 breast 110% | RXF 393 renal 103% | SF-268 CNS 106% | SF-295 CNS 101% | SF-539 CNS 96.1% | M14 melanoma 95.2%

NC1(N)C=CC2=C(C=C1)C1(N)C3=C(C=CC(N)(N)C=C3)N2C2(N)C3=C(C=CC(N)(N)C=C3)N1C1=C2C=CC(N)(N)C=C1
inactive: NCI-H23 lung 79.5% | NCI-H226 lung 97.7% | NCI-H322M lung 99.8% | HOP-62 NSCLC 89.8% | NCI-H460 lung 94.6% | HOP-92 NSCLC 70.3% | NCI-H522 lung 28.4% | A549/ATCC NSCLC 88.8% | 786-0 renal 84.3% | COLO 205 colon 104% | DU-145 prostate 97% | K-562 leukemia 81.7% | MALME-3M melanoma 103% | MDA-MB-231 breast 67.3% | RXF 393 renal 104% | SF-268 CNS 86.8% | SF-539 CNS 73.4% | UACC-257 melanoma 89.7% | M14 melanoma 94.5%

COc1cc2ncnc(Nc3ccc(Oc4ccnc(C)c4)c(C)c3)c2cc1NC(=O)CC1CCSS1 (configuration not stated)
active: NCI-H23 lung -49.5% | NCI-H322M lung -49.6% | HOP-62 NSCLC -50.7% | NCI-H460 lung -53.1% | NCI-H522 lung -57.6% | A549/ATCC NSCLC -63.8% | COLO 205 colon -81.1% | DU-145 prostate -7.01% | K-562 leukemia -50.9% | MALME-3M melanoma -27.5% | MDA-MB-231 breast -27.8% | RXF 393 renal 8.74% | SF-268 CNS -53.2% | SF-295 CNS -65.3% | SF-539 CNS 1.45% | M14 melanoma -65.1%
inactive: NCI-H226 lung 25.8% | HOP-92 NSCLC 62.6% | 786-0 renal 52.5%

NC(=O)NCC1CCCCC1
inactive: NCI-H23 lung 90.7% | NCI-H226 lung 102% | NCI-H322M lung 104% | HOP-62 NSCLC 112% | NCI-H460 lung 105% | HOP-92 NSCLC 114% | NCI-H522 lung 93.3% | A549/ATCC NSCLC 109% | 786-0 renal 101% | COLO 205 colon 111% | DU-145 prostate 104% | K-562 leukemia 102% | MALME-3M melanoma 99.3% | MDA-MB-231 breast 108% | RXF 393 renal 101% | SF-268 CNS 99.1% | SF-295 CNS 93.1% | SF-539 CNS 91.4% | M14 melanoma 104%

OCCNc1nc(Nc2ccc(Cl)c(Cl)c2)nc2ccccc12
inactive: NCI-H23 lung 54.5% | NCI-H226 lung 61.7% | NCI-H322M lung 71% | HOP-62 NSCLC 49.1% | NCI-H460 lung 33.3% | HOP-92 NSCLC 27.4% | NCI-H522 lung 62% | A549/ATCC NSCLC 37% | 786-0 renal 62% | DU-145 prostate 70.9% | MALME-3M melanoma 31.1% | RXF 393 renal 16.8% | SF-268 CNS 48.6% | SF-539 CNS 75.1% | UACC-257 melanoma 57.9% | M14 melanoma 29.9%
active: COLO 205 colon -21.7% | K-562 leukemia 2.65% | MDA-MB-231 breast 5.57%
